The full ranking holds about 9,900 sequences; the median of “r (bound/input frequency ratio)” is about 0.7, and the highest 2% start at about 6.5. The list comes from a sample in which the highest values are over-represented; it also holds similar and randomly drawn sequences.

B1: ENSMUSG00000031028.174|Tub|17:22 (ssRNA)
RNA: GGGAGUUCUACAGUCCGACGAUCGCUUCGAUAUCCGCAUGCUAAGAGGUAGCGGACCUCACACACGUUCACCAACAGCAAUGCUGAUCCCUGAGUAUAGGGCACAUGUCUCUUGGUUACCUCACUGGUUAAUGGCAGAGUUGAGAACCUCAAAUUCUUUUGUUCCUACUGUUGCCCAGAAACUAGACUCUCUGACCUGCUAGGGUCUAUUCUGCAUGUCCUUUCUCUUCCCAGUUCCAGAGAUGAAACCCCUCCGAGUUAAUGUAUAAGGUUGGAAACCUUUCAGUAGGGAAUCAGGCAGUUCCUCUUGCGGUCGCACUAGUGUGGAAUUCUCGGGUGUCAAGG
B2: ENSMUSG00000029028.255|Lrrc47 (ssRNA)
RNA: GGGAGUUCUACAGUCCGACGAUCGCUUCGAUAUCCGCAUGCUAGCUCACAGGUCCCUUUGAGUGGCUGUGGCAAGUACUCACCUACUAAGUGUUUAGGGUGGAGCUAUCCUGUGCUCACCCUGUCUCCCCCCAGUUCCUGCUGUUCCCUCCAGCCCAGCCCAGCCCAGGUGUGAGAUUCAUUGAGAUUUUUGAAACUGUUUUUACAGAUUCAAGCAGAACGCCUCUUUGUUCUAAUAAAAACCCUUGGUAACGACAUCUCUGCAUCAGCAGCCUUAGCACAUGCGUCUCCCAGGACAGUGUUGCUCUUGCGGUCGCACUAGUGUGGAAUUCUCGGGUGUCAAGG
B3: ENSMUSG00000029636.271|Wasf3|45:50 (ssRNA)
RNA: GGGAGUUCUACAGUCCGACGAUCGCUUCGAUAUCCGCAUGCUAAGUGAAAGCCCAUGUGCAAGCCCCUCCCUACGCCCUGCUUUGGCCACACACUGAGUGCUCUGUGCUGCGCCAUGGCCAUCCUGGAGCCUGCGCACACGUGGCCGCUGCUGUGACUCGCUGUCCUUGGUAAUUGGUGAGAGGCUUUUUCUUUCUUUCUCAGUUCUGCUUUUCCACACUGAGACCCACCAUGUUGACAUCAUCCUCGCGACGUUGACAUUUGAGCCUUUUGUUCUGUCUCCCAUGUGCCCUGUAGAACCCAGCUCUUGCGGUCGCACUAGUGUGGAAUUCUCGGGUGUCAAGG
B4: ENSMUSG00000022095.268|Fam160b2 (ssRNA)
RNA: GGGAGUUCUACAGUCCGACGAUCGCUUCGAUAUCCGCAUGCUAAGAGAGAGAGAGAGAGCGAGCUAUGAAUGAAUGUGAGUGUGUGUGUGUGUGUGUGUGAGAGAGAGAGAGAGAGAGAGAGAGCUGUGAGUACACAUGGGUGCUGGUGUGGGACAGGAGCAGAUCUUGGUGGAGUGGGUCUACACUUGAGAUUUGUACUCGUUUGAGAGGCUGGGCAAUACUCAAUGCACUUUGGCAUUUGCAUGGUGUCUUCACAACAGCACAGCAAUAAACAUUGUGAUUGUGUGGACAUGCUGACUCUCCUCUUGCGGUCGCACUAGUGUGGAAUUCUCGGGUGUCAAGG
B5: ENSMUSG00000022095.269|Fam160b2 (ssRNA)
RNA: GGGAGUUCUACAGUCCGACGAUCGCUUCGAUAUCCGCAUGCUAAGAGAGAGAGCGAGCUAUGAAUGAAUGUGAGUGUGUGUGUGUGUGUGUGUGAGAGAGAGAGAGAGAGAGAGAGAGCUGUGAGUACACAUGGGUGCUGGUGUGGGACAGGAGCAGAUCUUGGUGGAGUGGGUCUACACUUGAGAUUUGUACUCGUUUGAGAGGCUGGGCAAUACUCAAUGCACUUUGGCAUUUGCAUGGUGUCUUCACAACAGCACAGCAAUAAACAUUGUGAUUGUGUGGACAUGCUGACUCUCCCCAGUCUCUUGCGGUCGCACUAGUGUGGAAUUCUCGGGUGUCAAGG
B6: ENSMUSG00000022095.269|Fam160b2|31:51;98:102;234:239 (ssRNA)
RNA: GGGAGUUCUACAGUCCGACGAUCGCUUCGAUAUCCGCAUGCUAAGAGAGAGAGCGAGCUAUGAAUGAAUGUGACACACACACACACACACACACAGAGAGAGAGAGAGAGAGAGAGAGCUGUGAGUACACAUGGGUGCUGCACACGGACAGGAGCAGAUCUUGGUGGAGUGGGUCUACACUUGAGAUUUGUACUCGUUUGAGAGGCUGGGCAAUACUCAAUGCACUUUGGCAUUUGCAUGGUGUCUUCACAACAGCACAGCAAUAAACAUUGUGAUACACACGACAUGCUGACUCUCCCCAGUCUCUUGCGGUCGCACUAGUGUGGAAUUCUCGGGUGUCAAGG
B7: ENSMUSG00000022095.271|Fam160b2 (ssRNA)
RNA: GGGAGUUCUACAGUCCGACGAUCGCUUCGAUAUCCGCAUGCUAAGCUAUGAAUGAAUGUGAGUGUGUGUGUGUGUGUGUGUGAGAGAGAGAGAGAGAGAGAGAGAGCUGUGAGUACACAUGGGUGCUGGUGUGGGACAGGAGCAGAUCUUGGUGGAGUGGGUCUACACUUGAGAUUUGUACUCGUUUGAGAGGCUGGGCAAUACUCAAUGCACUUUGGCAUUUGCAUGGUGUCUUCACAACAGCACAGCAAUAAACAUUGUGAUUGUGUGGACAUGCUGACUCUCCCCAGUCUGCUUUUCUUUCUCUUGCGGUCGCACUAGUGUGGAAUUCUCGGGUGUCAAGG
B8: ENSMUSG00000022095.272|Fam160b2 (ssRNA)
RNA: GGGAGUUCUACAGUCCGACGAUCGCUUCGAUAUCCGCAUGCUAGAAUGAAUGUGAGUGUGUGUGUGUGUGUGUGUGAGAGAGAGAGAGAGAGAGAGAGAGCUGUGAGUACACAUGGGUGCUGGUGUGGGACAGGAGCAGAUCUUGGUGGAGUGGGUCUACACUUGAGAUUUGUACUCGUUUGAGAGGCUGGGCAAUACUCAAUGCACUUUGGCAUUUGCAUGGUGUCUUCACAACAGCACAGCAAUAAACAUUGUGAUUGUGUGGACAUGCUGACUCUCCCCAGUCUGCUUUUCUUUUCCCCACUCUUGCGGUCGCACUAGUGUGGAAUUCUCGGGUGUCAAGG
B9: ENSMUSG00000022095.272|Fam160b2|13:33;80:84;216:221 (ssRNA)
RNA: GGGAGUUCUACAGUCCGACGAUCGCUUCGAUAUCCGCAUGCUAGAAUGAAUGUGACACACACACACACACACACACAGAGAGAGAGAGAGAGAGAGAGAGCUGUGAGUACACAUGGGUGCUGCACACGGACAGGAGCAGAUCUUGGUGGAGUGGGUCUACACUUGAGAUUUGUACUCGUUUGAGAGGCUGGGCAAUACUCAAUGCACUUUGGCAUUUGCAUGGUGUCUUCACAACAGCACAGCAAUAAACAUUGUGAUACACACGACAUGCUGACUCUCCCCAGUCUGCUUUUCUUUUCCCCACUCUUGCGGUCGCACUAGUGUGGAAUUCUCGGGUGUCAAGG
B10: ENSMUSG00000022095.271|Fam160b2|19:39;86:90;222:227 (ssRNA)
RNA: GGGAGUUCUACAGUCCGACGAUCGCUUCGAUAUCCGCAUGCUAAGCUAUGAAUGAAUGUGACACACACACACACACACACACAGAGAGAGAGAGAGAGAGAGAGAGCUGUGAGUACACAUGGGUGCUGCACACGGACAGGAGCAGAUCUUGGUGGAGUGGGUCUACACUUGAGAUUUGUACUCGUUUGAGAGGCUGGGCAAUACUCAAUGCACUUUGGCAUUUGCAUGGUGUCUUCACAACAGCACAGCAAUAAACAUUGUGAUACACACGACAUGCUGACUCUCCCCAGUCUGCUUUUCUUUCUCUUGCGGUCGCACUAGUGUGGAAUUCUCGGGUGUCAAGG
B11: ENSMUSG00000022095.273|Fam160b2 (ssRNA)
RNA: GGGAGUUCUACAGUCCGACGAUCGCUUCGAUAUCCGCAUGCUAAUGUGAGUGUGUGUGUGUGUGUGUGUGAGAGAGAGAGAGAGAGAGAGAGAGCUGUGAGUACACAUGGGUGCUGGUGUGGGACAGGAGCAGAUCUUGGUGGAGUGGGUCUACACUUGAGAUUUGUACUCGUUUGAGAGGCUGGGCAAUACUCAAUGCACUUUGGCAUUUGCAUGGUGUCUUCACAACAGCACAGCAAUAAACAUUGUGAUUGUGUGGACAUGCUGACUCUCCCCAGUCUGCUUUUCUUUUCCCCAAGCUUUCUCUUGCGGUCGCACUAGUGUGGAAUUCUCGGGUGUCAAGG
B12: ENSMUSG00000022095.270|Fam160b2|25:45;92:96;228:233 (ssRNA)
RNA: GGGAGUUCUACAGUCCGACGAUCGCUUCGAUAUCCGCAUGCUAAGAGCGAGCUAUGAAUGAAUGUGACACACACACACACACACACACAGAGAGAGAGAGAGAGAGAGAGAGCUGUGAGUACACAUGGGUGCUGCACACGGACAGGAGCAGAUCUUGGUGGAGUGGGUCUACACUUGAGAUUUGUACUCGUUUGAGAGGCUGGGCAAUACUCAAUGCACUUUGGCAUUUGCAUGGUGUCUUCACAACAGCACAGCAAUAAACAUUGUGAUACACACGACAUGCUGACUCUCCCCAGUCUGCUUCUCUUGCGGUCGCACUAGUGUGGAAUUCUCGGGUGUCAAGG
B13: ENSMUSG00000022095.266|Fam160b2|1:10;49:69;116:120;252:257 (ssRNA)
RNA: GGGAGUUCUACAGUCCGACGAUCGCUUCGAUAUCCGCAUGCUAACACACACACAGAGAGAGAGAGAGAGAGCGAGCUAUGAAUGAAUGUGACACACACACACACACACACACAGAGAGAGAGAGAGAGAGAGAGAGCUGUGAGUACACAUGGGUGCUGCACACGGACAGGAGCAGAUCUUGGUGGAGUGGGUCUACACUUGAGAUUUGUACUCGUUUGAGAGGCUGGGCAAUACUCAAUGCACUUUGGCAUUUGCAUGGUGUCUUCACAACAGCACAGCAAUAAACAUUGUGAUACACACGACCUCUUGCGGUCGCACUAGUGUGGAAUUCUCGGGUGUCAAGG
B14: ENSMUSG00000022095.270|Fam160b2 (ssRNA)
RNA: GGGAGUUCUACAGUCCGACGAUCGCUUCGAUAUCCGCAUGCUAAGAGCGAGCUAUGAAUGAAUGUGAGUGUGUGUGUGUGUGUGUGUGAGAGAGAGAGAGAGAGAGAGAGAGCUGUGAGUACACAUGGGUGCUGGUGUGGGACAGGAGCAGAUCUUGGUGGAGUGGGUCUACACUUGAGAUUUGUACUCGUUUGAGAGGCUGGGCAAUACUCAAUGCACUUUGGCAUUUGCAUGGUGUCUUCACAACAGCACAGCAAUAAACAUUGUGAUUGUGUGGACAUGCUGACUCUCCCCAGUCUGCUUCUCUUGCGGUCGCACUAGUGUGGAAUUCUCGGGUGUCAAGG
B15: ENSMUSG00000022095.268|Fam160b2|37:57;104:108;240:245 (ssRNA)
RNA: GGGAGUUCUACAGUCCGACGAUCGCUUCGAUAUCCGCAUGCUAAGAGAGAGAGAGAGAGCGAGCUAUGAAUGAAUGUGACACACACACACACACACACACAGAGAGAGAGAGAGAGAGAGAGAGCUGUGAGUACACAUGGGUGCUGCACACGGACAGGAGCAGAUCUUGGUGGAGUGGGUCUACACUUGAGAUUUGUACUCGUUUGAGAGGCUGGGCAAUACUCAAUGCACUUUGGCAUUUGCAUGGUGUCUUCACAACAGCACAGCAAUAAACAUUGUGAUACACACGACAUGCUGACUCUCCUCUUGCGGUCGCACUAGUGUGGAAUUCUCGGGUGUCAAGG

Sequence of TDP-43 (Q13148 whole entry): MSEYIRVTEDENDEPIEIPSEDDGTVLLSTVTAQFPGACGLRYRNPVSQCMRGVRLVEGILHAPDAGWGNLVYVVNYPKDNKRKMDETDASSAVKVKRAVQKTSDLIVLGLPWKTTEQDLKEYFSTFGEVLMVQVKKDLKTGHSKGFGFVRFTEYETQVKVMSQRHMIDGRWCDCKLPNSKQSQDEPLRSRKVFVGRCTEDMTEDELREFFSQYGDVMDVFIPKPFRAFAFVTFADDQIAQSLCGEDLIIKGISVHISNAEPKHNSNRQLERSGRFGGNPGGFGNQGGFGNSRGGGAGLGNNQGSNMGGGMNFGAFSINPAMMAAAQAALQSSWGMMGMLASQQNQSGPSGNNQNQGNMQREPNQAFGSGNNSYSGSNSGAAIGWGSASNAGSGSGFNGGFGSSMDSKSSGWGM

This experiment addresses TDP-43 (Homo sapiens, UniProt Q13148 1-414). In words: RNA Bind-n-Seq with designed 260-mer pool; 25 mM Tris-HCl, 150 mM KCl, 3 mM MgCl2, BSA (printed 500 mg/mL), 20 units/mL SUPERase IN; pH not stated; 500 nM RNA pool, 1 h, 4 C; TDP-43 5, 50, 500 nM; high values mean tight binding. The following applies: protein: recombinant; tags: SBP (GST cleaved off with PreScission; pGEX-GST-SBP). An outline of the steps:
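Duplicate measurements used two independent batches of recombinant SBP-tagged TDP-43, which was captured on streptavidin beads at 5, 50 or 500 nM. The beads were incubated with 500 nM of an in vitro-transcribed 260-nt 3′ UTR oligo pool for 1 h at 4 °C in 25 mM Tris-HCl, 150 mM KCl, 3 mM MgCl2, BSA and SUPERase IN. After washing, biotin elution, reverse transcription, PCR amplification and sequencing, binding was expressed as R: each oligo's normalized read abundance in the bound sample over its abundance in input.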
With B1, the binding signal was 0.553 R (bound/input frequency ratio).

Turning to B2, the binding signal was 0.69 R (bound/input frequency ratio).

Turning to B3, the binding signal is 0.821 R (bound/input frequency ratio).

Consider B4, for which the binding signal was 6.67 R (bound/input frequency ratio).

As for B5, the binding signal was 7.25 R (bound/input frequency ratio).

Turning to B6, the binding signal was 4.63 R (bound/input frequency ratio).

On to B7, for which the binding signal is 7.64 R (bound/input frequency ratio).

Regarding B8, the binding signal is 5.79 R (bound/input frequency ratio).

With B9, the binding signal is 4.46 R (bound/input frequency ratio).

As for B10, the binding signal is 4.21 R (bound/input frequency ratio).

As for B11, the binding signal was 5.83 R (bound/input frequency ratio).

Take B12: the binding signal is 4.7 R (bound/input frequency ratio).

Regarding B13, the binding signal was 4.83 R (bound/input frequency ratio).

As to B14, the binding signal is 7.19 R (bound/input frequency ratio).

With B15, the binding signal was 6.08 R (bound/input frequency ratio).

Source of the values: article PMC12864922, “TDP-43 directly inhibits mRNA accumulation in neurites through modulation of mRNA stability”.
